Assay [1] in a line: small molecules captured by biotinylated probe aFSTL3 – biochemical, small-molecule microarray, fluorescence 635/667, stem cell growth factor project, primary screen (AID 1064).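 Also: measures binding of the biotinylated anti-FSTL3 antibody to printed compounds.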 Conditions: higher = more signal.
Assay [2] is described as follows: binders from COS7 lysate, DM2A8 probe, primary screen, torsin A project, cell lysate, small-molecule microarray, fluorescence 635/667 (AID 1065). Conditions: higher = more signal, COS7 lysate expressing mutant human TOR1A.
Assay [3] can be described thus: small molecules captured by biotinylated probe aFGF2 – biochemical, small-molecule microarray, fluorescence 635/667, stem cell growth factor project, primary screen (AID 1067).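 Also: measures binding of biotinylated aFGF2 protein to printed compounds on slides; z-score merges feature fluorescence and signal-to-noise across triplicate slides.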 The note with it: higher = more signal.
Assay [4] is described as follows: small molecules captured by biotinylated probe aFGF10 – biochemical, small-molecule microarray, fluorescence 635/667, stem cell growth factor project, primary screen (AID 1071).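 Also: score merges 667 nm spot intensity and signal to noise from triplicate slides.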 Conditions: higher = more signal.
Assay [5] addresses Neurogenic locus notch homolog protein 2 (Homo sapiens) (UniProt Q04721). The assay can be described thus: small molecules binding Notch2 protein – biochemical, small-molecule microarray, 635 nm fluorescence, stem cell growth factors, primary screen (AID 1073). Conditions: higher = more signal.
In assay [6] the target is Pro-neuregulin-1, membrane-bound isoform (Homo sapiens) (UniProt Q02297). Kind of assay: small molecules binding neuregulin-1 protein – biochemical, small-molecule microarray, fluorescence 635/667, psychiatric disease protein project, primary screen (AID 1075).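 Also: score combines 667 nm spot fluorescence with signal to noise.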 The note with it: NRG1 binding, 635 nm fluorescence, higher = more signal.
Chain of Pro-neuregulin-1, membrane-bound isoform (Homo sapiens) (Q02297 whole entry, looked up, the tested form may be a part, canonical isoform): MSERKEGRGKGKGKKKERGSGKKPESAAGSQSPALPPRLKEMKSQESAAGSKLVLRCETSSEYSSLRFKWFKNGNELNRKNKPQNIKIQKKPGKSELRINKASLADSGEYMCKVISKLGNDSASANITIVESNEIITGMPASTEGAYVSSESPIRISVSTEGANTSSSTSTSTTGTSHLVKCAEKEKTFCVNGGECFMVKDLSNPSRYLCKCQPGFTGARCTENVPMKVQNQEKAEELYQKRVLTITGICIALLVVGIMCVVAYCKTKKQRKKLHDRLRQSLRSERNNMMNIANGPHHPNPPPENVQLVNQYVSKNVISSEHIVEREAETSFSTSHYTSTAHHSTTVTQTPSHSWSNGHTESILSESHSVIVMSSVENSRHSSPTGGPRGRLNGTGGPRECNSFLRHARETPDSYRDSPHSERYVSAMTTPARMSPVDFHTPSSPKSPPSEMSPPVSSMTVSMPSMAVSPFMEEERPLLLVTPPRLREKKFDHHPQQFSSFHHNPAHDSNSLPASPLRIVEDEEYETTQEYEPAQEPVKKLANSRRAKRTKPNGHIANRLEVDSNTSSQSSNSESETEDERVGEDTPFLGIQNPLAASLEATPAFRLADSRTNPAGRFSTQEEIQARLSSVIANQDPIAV
Assay [7] relates to Neuregulin-1 EGF-like domain. Kind of assay: small molecules binding NRG1 EGF domain – biochemical, small-molecule microarray, 635 nm fluorescence, primary screen (AID 1081).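 Also: binding of the protein to compounds printed on small-molecule microarray slides.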 The note with it: higher = more signal.
Assay [8] in a line: FRG1 expression reporter modulators in myotubes – cell-based, C2C12 myotubes, firefly/Renilla luciferase, luminescence, FRG1 inhibition for FSHD, primary screen (AID 1084). The note with it: FRG1 promoter luciferase, higher = more signal, called active from +8 up or from −8 down.
The nature of assay [9]: small molecules captured by biotinylated probe aFST – biochemical, small-molecule microarray, fluorescence 635/667, stem cell growth factor project, primary screen (AID 1086).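 Also: score merges 667 nm fluorescence with signal-to-noise of each printed compound spot.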 The note with it: higher = more signal.
Assay [10] is described as follows: binders of probe aHhip on microarray, primary screen, stem cell growth factor project, biochemical, small-molecule microarray, fluorescence 635/667 (AID 1087).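 Also: score merges spot fluorescence at 667nm with spot signal to noise ratio.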 Conditions: higher = more signal.
For assay [11], the system named is PRMT1 (protein arginine N-methyltransferase 1). The assay can be described thus: small molecules binding arginine methyltransferase PRMT1 – biochemical, small-molecule microarray, 635 nm fluorescence, primary screen (AID 1088).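 Also: binding of Prmt1 protein to compounds spotted on small-molecule microarray slides.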 The note with it: higher = more signal.
Assay [12] in a line: growth effects on S. cerevisiae YJM789 – YJM789 clinical isolate, OD600, 24 h, basal, primary screen (AID 1089).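 Also: growth of clinical yeast isolate S. cerevisiae YJM 789 seeded 1000 cells per well; test concentration not given here.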 The note with it: higher = more signal, called active from +8 up or from −8 down.
The nature of assay [13]: S. pombe growth modifiers, basal conditions – strain 972, OD600, 24 h, no modulator, primary screen (AID 1090).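 Also: basal condition with compound alone and no growth modifier present; test concentration not given here.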 The note with it: S. pombe 972 growth, higher = more signal, called active from +8 up or from −8 down.
The nature of assay [14]: budding yeast growth modifiers under rapamycin – strain BY4716, OD600, 96 h, primary screen (AID 1091). Also: test concentration not given here. The note with it: S. cerevisiae BY4716 + rapamycin, higher = more signal, called active from +8 up or from −8 down.
Assay [15] deals with Torsin-1A-interacting protein 2 (Homo sapiens) (UniProt Q8NFQ8). Kind of assay: small molecules binding lysate-expressed LULL1 – cell lysate, human LULL1 lysate, 635/667 nm fluorescence, primary screen (AID 1092).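 Also: score merges per-feature 667 nm fluorescence with signal-to-noise.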 The note with it: small-molecule microarray, hLULL1 lysate binding, 635 nm fluorescence; higher = more signal.
Chain of Torsin-1A-interacting protein 2 (Homo sapiens) (Q8NFQ8 whole entry, looked up): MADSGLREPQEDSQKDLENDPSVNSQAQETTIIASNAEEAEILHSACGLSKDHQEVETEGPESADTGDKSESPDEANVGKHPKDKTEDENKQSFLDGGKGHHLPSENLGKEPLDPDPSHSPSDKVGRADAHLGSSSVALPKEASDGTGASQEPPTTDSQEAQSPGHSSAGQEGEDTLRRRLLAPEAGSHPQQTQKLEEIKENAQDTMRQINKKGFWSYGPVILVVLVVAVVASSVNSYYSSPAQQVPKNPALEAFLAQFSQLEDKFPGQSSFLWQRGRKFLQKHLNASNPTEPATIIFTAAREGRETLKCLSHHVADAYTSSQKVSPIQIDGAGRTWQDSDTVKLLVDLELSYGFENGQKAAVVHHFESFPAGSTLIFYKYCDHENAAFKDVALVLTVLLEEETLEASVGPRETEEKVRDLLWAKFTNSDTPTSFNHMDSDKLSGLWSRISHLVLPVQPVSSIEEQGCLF
The nature of assay [16]: optical density change of DRC41 E. coli – strain DRC41, OD650, 24 h, E. coli filamentation project, primary screen (AID 1093).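 Also: MC1000 strain lacking acrAB efflux and sulA so SOS filamentation is blocked; test concentration not given here.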 Conditions: E. coli DRC41 growth, higher = more signal, called active from +8 up or from −8 down.
Assay [17] is described as follows: probe aLefty2 binding to arrayed compounds – biochemical, biotinylated probe, 635/667 nm fluorescence, primary screen (AID 1094).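 Also: score merges spot fluorescence near 667 nm with spot signal-to-noise ratio.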 Conditions: small-molecule microarray, higher = more signal.
For assay [18], the system named is Noggin (protein binding on small-molecule microarray). The assay can be described thus: small molecules binding Noggin protein – biochemical, 635/667 nm fluorescence, primary screen (AID 1095).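 Also: score merges 667 nm feature fluorescence with signal to noise over triplicate slides.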 The note with it: 635 nm fluorescence, higher = more signal.
For assay [19], the target named is Neurogenic locus notch homolog protein 3 (Homo sapiens) (UniProt Q9UM47). Kind of assay: small molecules binding NOTCH3 protein – biochemical, 635/667 nm fluorescence, primary screen (AID 1096). The note with it: small-molecule microarray, 635 nm fluorescence, higher = more signal.
Chain of Neurogenic locus notch homolog protein 3 (Homo sapiens) (Q9UM47 whole entry, looked up): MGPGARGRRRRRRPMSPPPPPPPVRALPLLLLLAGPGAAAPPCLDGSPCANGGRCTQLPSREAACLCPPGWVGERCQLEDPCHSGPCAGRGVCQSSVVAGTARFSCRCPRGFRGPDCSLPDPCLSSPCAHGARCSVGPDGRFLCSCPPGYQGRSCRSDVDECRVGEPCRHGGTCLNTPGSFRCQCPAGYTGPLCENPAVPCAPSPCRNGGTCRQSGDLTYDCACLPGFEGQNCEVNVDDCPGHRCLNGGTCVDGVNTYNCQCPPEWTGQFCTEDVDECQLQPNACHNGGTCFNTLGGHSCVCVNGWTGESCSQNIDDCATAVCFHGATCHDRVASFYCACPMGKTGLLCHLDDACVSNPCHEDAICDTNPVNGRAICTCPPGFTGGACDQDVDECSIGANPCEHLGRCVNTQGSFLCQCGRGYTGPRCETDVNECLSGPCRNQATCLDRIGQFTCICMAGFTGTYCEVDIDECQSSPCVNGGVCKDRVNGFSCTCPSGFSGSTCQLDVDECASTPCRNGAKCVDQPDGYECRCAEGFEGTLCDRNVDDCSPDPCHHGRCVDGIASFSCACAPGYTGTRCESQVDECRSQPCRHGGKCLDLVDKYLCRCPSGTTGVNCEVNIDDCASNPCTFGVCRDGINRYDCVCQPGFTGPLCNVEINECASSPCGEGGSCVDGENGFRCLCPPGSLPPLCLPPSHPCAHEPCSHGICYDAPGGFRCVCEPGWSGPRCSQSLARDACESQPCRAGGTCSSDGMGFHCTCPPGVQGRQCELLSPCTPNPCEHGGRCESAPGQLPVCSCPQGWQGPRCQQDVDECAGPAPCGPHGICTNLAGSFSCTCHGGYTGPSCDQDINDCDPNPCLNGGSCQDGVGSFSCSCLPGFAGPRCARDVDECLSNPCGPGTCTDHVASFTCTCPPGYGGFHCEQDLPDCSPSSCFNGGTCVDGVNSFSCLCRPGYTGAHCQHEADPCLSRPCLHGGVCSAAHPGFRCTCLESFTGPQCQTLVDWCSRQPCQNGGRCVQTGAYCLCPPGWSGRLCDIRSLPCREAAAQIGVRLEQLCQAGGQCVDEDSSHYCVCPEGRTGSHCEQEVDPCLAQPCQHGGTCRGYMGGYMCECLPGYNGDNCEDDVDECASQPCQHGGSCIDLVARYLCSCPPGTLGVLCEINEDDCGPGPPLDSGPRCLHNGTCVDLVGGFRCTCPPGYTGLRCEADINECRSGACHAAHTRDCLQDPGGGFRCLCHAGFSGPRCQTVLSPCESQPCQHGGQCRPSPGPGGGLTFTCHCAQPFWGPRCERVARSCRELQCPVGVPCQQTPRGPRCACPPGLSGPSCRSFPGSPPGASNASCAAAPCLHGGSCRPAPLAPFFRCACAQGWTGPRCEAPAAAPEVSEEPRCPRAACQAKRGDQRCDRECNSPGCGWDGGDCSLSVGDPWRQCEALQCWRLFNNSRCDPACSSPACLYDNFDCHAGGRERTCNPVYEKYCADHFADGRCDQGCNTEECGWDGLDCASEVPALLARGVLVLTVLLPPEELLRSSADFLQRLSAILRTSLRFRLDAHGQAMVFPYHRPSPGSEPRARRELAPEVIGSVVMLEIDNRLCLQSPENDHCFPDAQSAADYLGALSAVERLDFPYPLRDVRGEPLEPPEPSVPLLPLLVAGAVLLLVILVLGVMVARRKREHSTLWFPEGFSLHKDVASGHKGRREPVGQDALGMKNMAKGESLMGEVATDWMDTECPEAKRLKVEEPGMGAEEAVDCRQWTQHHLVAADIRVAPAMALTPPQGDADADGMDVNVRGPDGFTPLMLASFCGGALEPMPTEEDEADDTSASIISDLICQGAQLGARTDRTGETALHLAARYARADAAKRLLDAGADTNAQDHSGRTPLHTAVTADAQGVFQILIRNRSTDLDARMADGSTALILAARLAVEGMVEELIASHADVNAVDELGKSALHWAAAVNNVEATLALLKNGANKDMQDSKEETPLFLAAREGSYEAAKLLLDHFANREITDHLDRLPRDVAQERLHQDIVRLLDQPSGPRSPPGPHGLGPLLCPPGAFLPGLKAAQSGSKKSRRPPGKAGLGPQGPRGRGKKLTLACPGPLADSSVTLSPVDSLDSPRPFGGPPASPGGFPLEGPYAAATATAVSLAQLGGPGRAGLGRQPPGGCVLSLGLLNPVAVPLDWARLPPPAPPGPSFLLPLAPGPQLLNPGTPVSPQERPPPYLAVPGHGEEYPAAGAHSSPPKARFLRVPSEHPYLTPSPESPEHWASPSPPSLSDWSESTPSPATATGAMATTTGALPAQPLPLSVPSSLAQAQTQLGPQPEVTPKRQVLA
Assay [20] can be described thus: probe aEGFR binding to arrayed compounds – biochemical, biotinylated probe, 635/667 nm fluorescence, primary screen (AID 1097).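 Also: probe is a biotinylated anti-EGFR antibody binding compounds printed on slides; score combines fluorescence near 667 nm and signal to noise of each spot.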 Conditions: small-molecule microarray, higher = more signal.

Activity calls are given as the source filed them.

Take `COC(=O)[C@@]1(Cc2ccc(F)cc2)[C@H]2c3cc(C(=O)N4CCCC4)n(C[C@H](O)CO)c3C[C@H]2CN1C(=O)c1ccccc1`: the composite z-score in assay [1] came to 0.468; in [2], 0.501; in assay [3], 0.474; in assay [4] it was 0.697; in [5], 1.17; in assay [6], 2.15. Besides, the composite z-score was 1.16 in assay [7]; 1.42 in [9]; 1.35 in assay [10]; -0.399 in assay [11]; 1.57 in assay [15]; 1.03 in [17]. In addition, the figures for the composite z-score in [18], in [19] and in assay [20] were -0.123, 0.176 and 0.732, respectively. Also, the z-score in assay [8] is 3.49 (inactive); in [12] it was -0.161 (inactive); in assay [13], 1.34 (inactive); in assay [14], -0.0363 (inactive); in assay [16], -0.836 (inactive).
As for `CCOC(=O)C1=CCC(c2cccn2C(=O)OC(C)(C)C)N(S(=O)(=O)c2ccc(C)cc2)C1` (stereo not given), the composite z-score in assay [1] was 1.3; in assay [2], 0.42; in assay [3], 0.0267; in [4], 0.243; in assay [5], 0.884; in assay [6], 1.7. In addition, the composite z-score in assay [7] worked out at 1.18; in [9], 0.67; in assay [10], 1.07; in [11] it was 1.48; in assay [15], 3.36; in assay [17], 0.194. The composite z-score in [18] is 0.205; in assay [19] it was 1; in assay [20], -0.0004. In addition, the z-score in [8] was -2.99 (inactive); in assay [12], -0.0556 (inactive); in assay [13], 0.69 (inactive); in assay [14] it was 0.382 (inactive); in assay [16] it was -0.0304 (inactive).
For the molecule `COCCOC(=O)N1C(=O)[C@@]2(c3cc(C#CCNC(N)=O)ccc31)[C@H](C(=O)Nc1nc3ccccc3s1)[C@H]1C(=O)O[C@H](c3ccccc3)[C@H](c3ccccc3)N1[C@@H]2c1ccc(O)cc1`, the composite z-score in assay [1] was -0.145; in assay [2] it was 0.215; in [3], -0.0284; in [4] it was 0.46; in [5], 0.968; in [6], 0.882. Also, the composite z-score in assay [7] is 0.595; in assay [9], 0.501; in assay [10] it was 0.0373; in assay [11], 1.47; in [15], 1.35; in [17], -0.103. For the same molecule, the composite z-score in assay [18] worked out at 0.939; in assay [19], 0.986; in assay [20], 0.0654. The z-score in [8] was 0.709 (inactive); in assay [12] it was 1.45 (inactive); in [13] it was 1.16 (inactive); in assay [14] it was 1.32 (inactive); in assay [16], -0.264 (inactive).
As to `COC(=O)[C@]1(Cc2ccccc2N=[N+]=[N-])N=C(c2ccc(OCCCO)cc2)O[C@@H]1c1ccccc1CN=[N+]=[N-]`, the composite z-score in assay [1] was found to be 0.736; in [2], 1.08; in assay [3], 0.052; in [4], 0.728; in [5], 0.632; in assay [6], 1.06. In addition, the composite z-score stood at 1.16 in assay [7]; 0.484 in [9]; 0.176 in assay [10]; 1.56 in assay [11]; 2.25 in [15]; 0.021 in assay [17]. The composite z-score in assay [18] amounted to 1.23; in [19] it was 0.963; in assay [20] it was 0.0258. Besides, the z-score in assay [8] was -2.25 (inactive); in [12], -0.141 (inactive); in assay [13], 0.708 (inactive); in assay [14], 36.8 (active); in assay [16] it was -0.763 (inactive).
Turning to `C=C(COC)/C(=C/C[C@@H](OC(C)=O)c1cccc(OCCO)c1)c1cnc2ccccc2c1`, the composite z-score in assay [1] is 0.305; in assay [2] it was -0.116; in assay [3], -0.076; in assay [4], 0.826; in assay [5], 1.63; in assay [6], 0.679. The composite z-score in [7] was 1.18; in assay [9], 0.134; in assay [10] it was -0.214; in [11], 1.38; in assay [15] it was 1.07; in [17], 0.0303. Also, the figures for the composite z-score in [18], in assay [19] and in assay [20] were 0.822, 1.04 and -0.0653, respectively. Besides, the z-score in assay [8] is 3.42 (inactive); in [12], -2.07 (inactive); in assay [13] it was -6.62 (inactive); in [14] it was -1.38 (inactive); in [16], 1.03 (inactive).
As to `C=CC[C@H](O)c1ccc(O)c2ccccc12`, the composite z-score in assay [1] is -0.112; in assay [2], 0.821; in [3] it was -0.0558; in [4] it was 0.513; in assay [5], 0.61; in assay [6], 0.826. Also, the composite z-score in assay [7] is 1.3; in assay [9], 0.193; in assay [10], 0.0749; in assay [11], 1.56; in [15], 1.71; in assay [17], 0.0277. Also, the composite z-score was 1.07 in [18], 1.07 in assay [19] and -0.0151 in [20]. For the same molecule, the z-score in assay [8] was -0.0666 (inactive); in [12] it was -7.13 (inactive); in [13], -17.9 (active); in [14], 8.59 (active); in [16], 1.49 (inactive).
Regarding `CC[C@@H](O[Si](C#C[Si](C(C)C)(C(C)C)C(C)C)(C(C)C)C(C)C)c1cn(Cc2cccc(Cl)c2)nn1`, the composite z-score is -0.385 in assay [1]; 0.6 in [2]; -0.0594 in assay [3]; 0.238 in [4]; 0.863 in assay [5]; -0.019 in [6]. Moreover, the composite z-score was 0.69 in [7]; 0.197 in assay [9]; -0.0003 in [10]; 0.869 in [11]; -0.0557 in [15]; -0.138 in [17]. In addition, the results for the composite z-score in assay [18], in [19] and in [20] were 0.523, 0.932 and -0.113, respectively. In addition, the z-score is -0.0554 (inactive) in assay [8]; 0.978 (inactive) in assay [12]; 0.719 (inactive) in assay [13]; 1.44 (inactive) in assay [14]; 0.909 (inactive) in assay [16].
For the molecule `CC(C)C(=C=CC[C@H](O)c1cccc(OCCO)c1)C[C@H](O)c1ccccn1`, the composite z-score was -0.242 in assay [1]; -0.243 in assay [2]; -0.166 in assay [3]; 0.016 in assay [4]; -0.0938 in assay [5]; -0.272 in [6]. Further, the composite z-score in [7] is 1.05; in assay [9], -0.0565; in assay [10], -0.0645; in [11], 1.21; in [15], 1.55; in [17] it was -0.143. Also, the values for the composite z-score in assay [18], in assay [19] and in assay [20] were 0.731, 0.403 and -0.157, respectively. Also, the z-score in assay [8] was -0.29 (inactive); in assay [12], 0.262 (inactive); in assay [13], 0.317 (inactive); in assay [14], -0.647 (inactive); in assay [16], 0.879 (inactive).
As to `Cc1ccc(S(=O)(=O)N2[C@@H](c3ccccc3)C(C(=O)O)=CC[C@H]2c2ccc(F)cc2)cc1`, the composite z-score in assay [1] is -0.191; in [2] it was 1.32; in [3], 0.174; in [4] it was 1.41; in [5] it was -0.0595; in [6] it was -0.0826. Besides, the composite z-score in assay [7] is 1.33; in assay [9], 0.654; in assay [10], -0.252; in assay [11], 1.26; in assay [15], 4.08; in [17], -0.0803. Further, the composite z-score in assay [18] was -0.0184; in [19], 0.76; in [20] it was -0.241. Also, the z-score in [8] is -2.75 (inactive); in assay [12], -0.485 (inactive); in [13], 0.364 (inactive); in assay [14] it was 0.311 (inactive); in assay [16], -0.0865 (inactive).

Source of the values: PubChem BioAssay.
